The target in test [1] is Agonist Androgen Response Element (ARE), AR (gene 367) (UniProt P10275). As to the kind of experiment: OT_AR_ARELUC_AG_1440: Odyssey Thera (OT) 24-hour CHO-K1 Luciferase Assay for Agonist Androgen Response Element (ARE) (AID 2283379). The essentials:
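Agonist mode, 24 h exposure in CHO-K1 ARE-luciferase cells; values reflect luminescence induction over vehicle.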

The target in test [2] is Estrogen receptor beta (Homo sapiens) (UniProt Q92731). The test is described as follows: OT_ER_ERbERb_1440: Odyssey Thera (OT) 24-hour HEK293T Protein-Complementation Assay for Estrogen Receptor-beta/-beta Homodimer (AID 2283380).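 Also: fluorescence gain from ER beta LBD homodimer complementation read by laser scanning cytometry; scored as signal increase over DMSO baseline for both agonists and antagonists.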 In outline: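 Fluorescence increase, nuclear for agonists or whole-cell for antagonists, relative to DMSO vehicle, quantified by laser scanning cytometer after fixation and Draq5 staining. Readout from 24 h treatment of HEK293T cells carrying complementation-paired ER beta LBD (aa 310-547).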
Estrogen receptor beta (Homo sapiens), sequence (Q92731 whole entry, looked up, the tested form may be a part): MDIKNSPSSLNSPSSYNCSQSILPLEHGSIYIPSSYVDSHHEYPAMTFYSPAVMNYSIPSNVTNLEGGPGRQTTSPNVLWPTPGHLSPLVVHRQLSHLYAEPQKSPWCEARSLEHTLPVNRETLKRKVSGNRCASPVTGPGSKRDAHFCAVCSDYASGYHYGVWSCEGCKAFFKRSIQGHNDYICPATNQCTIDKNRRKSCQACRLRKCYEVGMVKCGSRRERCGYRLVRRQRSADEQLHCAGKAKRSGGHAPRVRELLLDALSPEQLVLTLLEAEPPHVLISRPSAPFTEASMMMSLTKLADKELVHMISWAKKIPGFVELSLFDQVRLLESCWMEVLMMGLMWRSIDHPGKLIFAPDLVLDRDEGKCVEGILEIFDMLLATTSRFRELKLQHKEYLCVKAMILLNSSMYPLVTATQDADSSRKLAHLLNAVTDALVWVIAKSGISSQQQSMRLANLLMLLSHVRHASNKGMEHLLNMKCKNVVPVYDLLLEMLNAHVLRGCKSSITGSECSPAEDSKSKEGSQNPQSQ

In test [3] the target is Estrogen receptor (Homo sapiens) (UniProt P03372). As to the kind of experiment: OT_ERa_GFPERaERE_0480: Odyssey Thera (OT) 8-hour HeLa Transcription Induction Assay for Estrogen Receptor (AID 2283381; active = hit-call score of the fitted dose curve at least 0.9, where 1 is the maximum; inactive = score below 0.9). The essentials: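 HeLa cells dosed with compound and imaged by fluorescence microscopy at 8 h; GFP induction from an ERE reporter quantified by high-content image analysis and fitted as gain of signal against DMSO baseline.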
Estrogen receptor (Homo sapiens), sequence (P03372 whole entry, looked up): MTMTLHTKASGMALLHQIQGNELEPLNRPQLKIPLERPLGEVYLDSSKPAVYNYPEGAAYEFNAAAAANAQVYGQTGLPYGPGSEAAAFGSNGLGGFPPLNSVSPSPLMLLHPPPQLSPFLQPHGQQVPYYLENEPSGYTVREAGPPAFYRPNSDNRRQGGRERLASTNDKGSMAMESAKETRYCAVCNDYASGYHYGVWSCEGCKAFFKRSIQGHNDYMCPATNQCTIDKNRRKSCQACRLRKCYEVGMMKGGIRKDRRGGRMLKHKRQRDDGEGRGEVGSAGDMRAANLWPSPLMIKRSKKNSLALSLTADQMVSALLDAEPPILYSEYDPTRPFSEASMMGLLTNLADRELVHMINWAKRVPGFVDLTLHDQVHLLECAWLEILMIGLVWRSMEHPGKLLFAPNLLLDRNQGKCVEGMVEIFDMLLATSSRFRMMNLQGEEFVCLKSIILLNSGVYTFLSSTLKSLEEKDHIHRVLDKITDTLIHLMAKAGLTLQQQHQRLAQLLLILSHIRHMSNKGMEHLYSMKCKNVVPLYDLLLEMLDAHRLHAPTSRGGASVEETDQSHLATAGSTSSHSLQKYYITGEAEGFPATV

The target is the same in test [4]. The test is described as follows: OT_ERa_GFPERaERE_0120: Odyssey Thera (OT) 2-hour HeLa Transcription Induction Assay for Estrogen Receptor (AID 2283382). The essentials: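 HeLa cells were dosed with test chemical and read 2 hours later for GFP-ERα/ERE-linked fluorescent protein induction by fluorescence microscopy. Gain-of-signal was fitted relative to DMSO baseline, quantified by high content image analysis.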

In test [5] the target is Retinoic acid receptor RXR-alpha (Homo sapiens) (UniProt P19793). As to the kind of experiment: OT_NURR1_NURR1RXRa_1440: Odyssey Thera (OT) 24-hour HEK293T Protein Complementation Assay for Nurr1/retinoid X receptor (RXR) (AID 2283386). In outline: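 HEK293T cells were dosed with compound and read 24 h later by fluorescence intensity in a protein-fragment complementation format, where Nurr1–RXRα interaction reconstitutes a split reporter. Activity was fitted as gain of signal relative to DMSO baseline.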
Retinoic acid receptor RXR-alpha (Homo sapiens), sequence (P19793 whole entry, looked up, the tested form may be a part): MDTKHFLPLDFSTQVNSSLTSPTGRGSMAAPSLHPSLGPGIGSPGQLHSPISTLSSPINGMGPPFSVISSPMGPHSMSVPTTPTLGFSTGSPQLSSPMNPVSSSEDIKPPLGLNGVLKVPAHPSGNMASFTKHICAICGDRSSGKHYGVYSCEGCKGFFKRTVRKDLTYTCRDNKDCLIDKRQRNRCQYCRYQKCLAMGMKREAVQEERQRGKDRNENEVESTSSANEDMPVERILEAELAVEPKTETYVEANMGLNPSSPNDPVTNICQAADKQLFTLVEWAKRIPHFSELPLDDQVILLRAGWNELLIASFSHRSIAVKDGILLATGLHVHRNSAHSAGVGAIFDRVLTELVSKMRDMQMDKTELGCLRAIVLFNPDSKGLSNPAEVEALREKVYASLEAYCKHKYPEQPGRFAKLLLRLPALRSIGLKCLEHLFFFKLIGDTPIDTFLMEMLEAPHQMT

Test [6] deals with Peroxisome proliferator-activated receptor gamma (Homo sapiens) (UniProt P37231). The test is described as follows: OT_PPARg_PPARgSRC1_0480: Odyssey Thera (OT) 8-hour Protein-Complementation Assay for Peroxisome Proliferator-activated Receptor Gamma / SRC-1 Co-activator (AID 2283387).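 Also: nuclear to cytoplasmic split Venus YFP fluorescence ratio reporting PPARg SRC-1 interaction.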 The essentials: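 Split-YFP (IFP1/IFP2) PPARg/SRC-1 reporter, HEK293T, 37 °C, 5% CO2; 8 h compound; formaldehyde fix + Draq5; high-content imaging, N/C ratio, ≥350 cells/image, positive direction vs DMSO.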
Peroxisome proliferator-activated receptor gamma (Homo sapiens), sequence (P37231 whole entry, looked up): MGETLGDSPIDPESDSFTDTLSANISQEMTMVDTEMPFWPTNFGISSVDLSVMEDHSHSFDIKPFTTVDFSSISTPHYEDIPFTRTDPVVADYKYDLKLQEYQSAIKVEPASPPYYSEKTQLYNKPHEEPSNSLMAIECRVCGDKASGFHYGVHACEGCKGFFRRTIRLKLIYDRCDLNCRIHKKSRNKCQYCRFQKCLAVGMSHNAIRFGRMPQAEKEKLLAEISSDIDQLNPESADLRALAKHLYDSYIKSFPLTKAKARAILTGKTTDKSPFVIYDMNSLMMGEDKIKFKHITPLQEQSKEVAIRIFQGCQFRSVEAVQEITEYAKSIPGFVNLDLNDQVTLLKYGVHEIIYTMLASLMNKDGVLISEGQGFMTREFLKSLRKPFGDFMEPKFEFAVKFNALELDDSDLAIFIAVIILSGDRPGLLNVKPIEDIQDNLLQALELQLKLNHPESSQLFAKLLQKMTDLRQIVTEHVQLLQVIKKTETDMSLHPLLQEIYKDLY

Test [7] has the same target. As to the kind of experiment: OT_PPARg_PPARgSRC1_1440: Odyssey Thera (OT) 24-hour Protein-Complementation Assay for Peroxisome Proliferator-activated Receptor Gamma/ SRC-1 Co-activator (AID 2283388).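 Also: nuclear to cytoplasmic ratio of reconstituted Venus YFP fluorescence in fixed imaged cells.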 The essentials:
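Readout: nuclear-to-cytoplasmic 488 nm fluorescence ratio, ≥350 cells per image, 8 images per well, after 24 h compound exposure of HEK293T expressing PPARg/SRC-1 split-YFP fusions. Activity fitted in positive direction against DMSO.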

Test [8] concerns the target human Norepinephrine Transporter (NET), SLC6A2 (gene 6530) (UniProt P23975). The test is described as follows: NVS_TR_hNET: NovaScreen (NVS) Transporter Assay for human Norepinephrine Transporter (NET) (AID 2283377).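 Also: cell-free membrane protein extracted from CHO cells expressing human NET.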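 As to AC50: displacement of radioligand from human NET seen as loss of scintillation signal.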 The essentials:
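Scintillation counts of filter-retained radioligand served as the readout, taken 1 h post-dosing in a cell-free CHO-derived system. Test chemicals ran first at 25 uM in duplicate; confirmed hits were retested across concentrations.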

For test [9], the target named is Bile acid receptor (Homo sapiens) (UniProt Q96RI1). As to the kind of experiment: OT_FXR_FXRSRC1_0480: Odyssey Thera (OT) 8-hour HEK293T Protein-Complementation Assay for Farnesoid X receptor/SRC-1 Co-activator (AID 2283383). The essentials:
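HEK293T cells expressing FXR and SRC-1 fused to reporter fragments were dosed with compound for 8 h; fluorescence from the reconstituted reporter marked co-activator recruitment. Gain of signal was fitted against the DMSO baseline.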

The nature of test [10]: CEETOX_H295R_OHPREG: CeeTox H295R High-throughput Steroidogenesis Assay for OH-Pregnenolone (OHPREG) (AID 2283434; active = hit-call score of the fitted dose curve at least 0.9, where 1 is the maximum; inactive = score below 0.9). As to conditions: actives raise or lower the signal. In outline: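 Hormone levels in spent medium were measured by tandem mass spectrometry following liquid-liquid extraction. Cells (H295R) had been forskolin-stimulated (10 uM, 48 h) before a 48 h chemical exposure at 0.1% DMSO, with activity fitted in both directions against DMSO.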

A short description of test [11]: CEETOX_H295R_OHPROG: CeeTox H295R High-throughput Steroidogenesis Assay for OH-Progesterone (OHPROG) (AID 2283435; active = hit-call score of the fitted dose curve at least 0.9, where 1 is the maximum; inactive = score below 0.9). The settings on record: actives raise or lower the signal. The essentials:
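H295R human adrenal cells were prestimulated 48 h with 10 uM forskolin, then exposed 48 h to test chemical (0.1% DMSO final). 17alpha-hydroxyprogesterone in medium was measured by HPLC-MS/MS after MTBE extraction; bidirectional fitting vs DMSO.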

The target of test [12] is mouse Estrogen Receptor alpha (Era), Esr1 (gene 13982) (UniProt P19785). As to the kind of experiment: NVS_NR_mERa: NovaScreen (NVS) Nuclear Receptor Binding Assay for mouse Estrogen Receptor alpha (Era) (AID 2283378).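 Also: hit means loss of bound radioligand signal relative to DMSO.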 The essentials:
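Filter scintillation counts of bound radioligand, measured 18 h post-dose, gave the readout; decreased signal relative to DMSO controls indicated displacement from mouse Era. Primary screen ran in duplicate at 25 uM; active chemicals were retested across concentrations.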

A short description of test [13]: CEETOX_H295R_11DCORT: CeeTox H295R High-throughput Steroidogenesis Assay for 11-Deoxycortisol (11DCORT) (AID 2283432; active = hit-call score of the fitted dose curve at least 0.9, where 1 is the maximum; inactive = score below 0.9;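 as to AC50: 11-deoxycortisol secreted into the medium measured by LC-MS/MS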). The settings on record: actives raise or lower the signal. The essentials: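 Steroidogenesis in human H295R cells: 48 h chemical exposure after forskolin priming, 11-deoxycortisol measured by LC-MS/MS.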
Test [14] is described as follows: CEETOX_H295R_CORTIC: CeeTox H295R High-throughput Steroidogenesis Assay for Corticosterone (CORTIC) (AID 2283437; active = hit-call score of the fitted dose curve at least 0.9, where 1 is the maximum; inactive = score below 0.9;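 also: corticosterone secreted into medium quantified by mass spectrometry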). The settings on record: actives raise or lower the signal. In outline:
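Corticosterone secreted into medium is measured by reverse-phase HPLC with tandem MS following liquid-liquid extraction. Cells are forskolin-stimulated (10 uM, 48 h) before 48 h test exposure; activity fitted in both directions against DMSO.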

A short description of test [15]: CEETOX_H295R_CORTISOL: CeeTox H295R High-throughput Steroidogenesis Assay for Cortisol (AID 2283438; active = hit-call score of the fitted dose curve at least 0.9, where 1 is the maximum; inactive = score below 0.9;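 also: cortisol secreted into medium quantified by LC-MS/MS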). The settings on record: actives raise or lower the signal. The essentials: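 H295R human adrenal cells were prestimulated 48 h with 10 uM forskolin, then exposed 48 h to test chemical (0.1% DMSO final). Medium cortisol was quantified by HPLC-MS/MS after MTBE extraction; bidirectional fitting relative to DMSO baseline.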

A short description of test [16]: CEETOX_H295R_DOC: CeeTox H295R High-throughput Steroidogenesis Assay for DOC (AID 2283439; active = hit-call score of the fitted dose curve at least 0.9, where 1 is the maximum; inactive = score below 0.9). As to conditions: actives raise or lower the signal. The essentials:
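H295R adrenal cells prestimulated 48 h with 10 uM forskolin, then exposed 48 h to test chemical (0.1% DMSO final). Medium 11-deoxycorticosterone extracted with MTBE, quantified by HPLC-MS/MS; bidirectional fit versus DMSO baseline; MTT viability in same wells.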

Test [17] deals with Retinoic acid receptor RXR-alpha (Homo sapiens) (UniProt P19793). As to the kind of experiment: OT_NURR1_NURR1RXRa_0480: Odyssey Thera (OT) 8-hour HEK293T Protein Complementation Assay for Nurr1/retinoid X receptor (RXR) (AID 2283385). In outline: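 HEK293T cells expressing Nurr1 and RXRα fused to reporter fragments were dosed with compound for 8 hours. Complex formation was read as fluorescence intensity and analysed as gain of signal against DMSO as baseline.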

Test [18] can be described thus: CEETOX_H295R_ANDR: CeeTox H295R High-throughput Steroidogenesis Assay for Androstenedione (ANDR) (AID 2283436; active = hit-call score of the fitted dose curve at least 0.9, where 1 is the maximum; inactive = score below 0.9). The settings on record: actives raise or lower the signal. The essentials:
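Read-out is androstenedione secreted into medium, measured by tandem mass spectrometry after liquid-liquid extraction. Cells were H295R, dosed for 48 h per modified OECD 456; activity fitted in both directions relative to DMSO.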

The nature of test [19]: CEETOX_H295R_ESTRADIOL: CeeTox H295R High-throughput Steroidogenesis Assay for Estradiol (AID 2283440; active = hit-call score of the fitted dose curve at least 0.9, where 1 is the maximum; inactive = score below 0.9;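 also: estradiol secreted into medium quantified by LC-MS/MS after dansyl derivatisation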). The settings on record: actives raise or lower the signal. In outline: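 H295R, 48 h forskolin (10 uM) prestim → 48 h compound, 0.1% DMSO final. Estradiol in medium: MTBE extraction, dansyl chloride derivatization, LC-MS/MS. Fit bidirectional vs DMSO baseline; MTT viability in same wells.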

The nature of test [20]: CEETOX_H295R_ESTRONE: CeeTox H295R High-throughput Steroidogenesis Assay for Estrone (AID 2283441; active = hit-call score of the fitted dose curve at least 0.9, where 1 is the maximum; inactive = score below 0.9;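 also: estrone secreted into medium measured by LC-MS/MS after dansyl derivatization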). The settings on record: actives raise or lower the signal. In outline:
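H295R cells; 48 h forskolin (10 uM) prestimulation; 48 h compound exposure, 0.1% DMSO final. Medium estrone: MTBE extraction, dansyl derivatization, HPLC-MS/MS. Bidirectional fit vs DMSO.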

Broadly, the AC50 is the concentration at which the activity in the assay is half-maximal.

SMILES strings stand for the structures. Records with an inconclusive call do not appear. Active and inactive are the calls of the source. The calls were made as follows, unless noted: active = hit-call score of the fitted dose curve at least 0.9, where 1 is the maximum; inconclusive = response in the unintended direction; inactive = score below 0.9.

Bile acid receptor (Homo sapiens), sequence (Q96RI1 whole entry, looked up, the tested form may be a part): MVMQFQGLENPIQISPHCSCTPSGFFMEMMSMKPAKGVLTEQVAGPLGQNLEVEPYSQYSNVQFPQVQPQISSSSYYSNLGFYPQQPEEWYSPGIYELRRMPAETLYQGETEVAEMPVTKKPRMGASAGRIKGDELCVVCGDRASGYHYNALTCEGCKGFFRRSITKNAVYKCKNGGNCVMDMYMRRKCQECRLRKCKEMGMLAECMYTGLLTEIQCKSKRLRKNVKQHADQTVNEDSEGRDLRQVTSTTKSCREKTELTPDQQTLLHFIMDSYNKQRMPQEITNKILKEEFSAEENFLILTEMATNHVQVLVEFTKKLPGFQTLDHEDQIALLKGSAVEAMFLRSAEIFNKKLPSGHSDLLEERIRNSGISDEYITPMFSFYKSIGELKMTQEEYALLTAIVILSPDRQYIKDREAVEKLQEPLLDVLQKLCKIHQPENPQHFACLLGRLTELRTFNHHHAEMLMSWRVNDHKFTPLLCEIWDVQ
Agonist Androgen Response Element (ARE), AR (gene 367), sequence (P10275 whole entry, looked up): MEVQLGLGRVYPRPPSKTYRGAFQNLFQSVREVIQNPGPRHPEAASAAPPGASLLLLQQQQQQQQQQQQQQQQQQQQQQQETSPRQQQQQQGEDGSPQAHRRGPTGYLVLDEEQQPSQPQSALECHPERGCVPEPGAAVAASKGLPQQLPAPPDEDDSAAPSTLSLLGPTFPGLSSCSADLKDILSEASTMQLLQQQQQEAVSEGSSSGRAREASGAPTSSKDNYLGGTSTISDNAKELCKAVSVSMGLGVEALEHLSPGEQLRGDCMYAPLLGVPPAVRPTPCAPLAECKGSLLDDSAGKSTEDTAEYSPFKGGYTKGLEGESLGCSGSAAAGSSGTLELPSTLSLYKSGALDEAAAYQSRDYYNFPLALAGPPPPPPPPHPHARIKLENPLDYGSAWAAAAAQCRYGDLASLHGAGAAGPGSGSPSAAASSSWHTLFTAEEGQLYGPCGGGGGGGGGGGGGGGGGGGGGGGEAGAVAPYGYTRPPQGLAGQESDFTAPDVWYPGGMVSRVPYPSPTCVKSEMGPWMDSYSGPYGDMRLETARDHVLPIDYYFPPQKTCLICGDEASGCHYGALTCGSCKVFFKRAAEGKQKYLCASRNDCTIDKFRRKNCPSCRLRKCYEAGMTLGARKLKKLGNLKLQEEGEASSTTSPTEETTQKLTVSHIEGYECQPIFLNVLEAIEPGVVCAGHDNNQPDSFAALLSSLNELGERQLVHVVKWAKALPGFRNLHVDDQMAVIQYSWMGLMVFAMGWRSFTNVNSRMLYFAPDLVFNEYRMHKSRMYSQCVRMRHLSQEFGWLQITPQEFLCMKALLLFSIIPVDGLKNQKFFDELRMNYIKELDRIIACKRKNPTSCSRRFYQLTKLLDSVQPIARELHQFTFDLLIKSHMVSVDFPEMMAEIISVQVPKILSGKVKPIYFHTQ
mouse Estrogen Receptor alpha (Era), Esr1 (gene 13982), sequence (P19785 whole entry, looked up): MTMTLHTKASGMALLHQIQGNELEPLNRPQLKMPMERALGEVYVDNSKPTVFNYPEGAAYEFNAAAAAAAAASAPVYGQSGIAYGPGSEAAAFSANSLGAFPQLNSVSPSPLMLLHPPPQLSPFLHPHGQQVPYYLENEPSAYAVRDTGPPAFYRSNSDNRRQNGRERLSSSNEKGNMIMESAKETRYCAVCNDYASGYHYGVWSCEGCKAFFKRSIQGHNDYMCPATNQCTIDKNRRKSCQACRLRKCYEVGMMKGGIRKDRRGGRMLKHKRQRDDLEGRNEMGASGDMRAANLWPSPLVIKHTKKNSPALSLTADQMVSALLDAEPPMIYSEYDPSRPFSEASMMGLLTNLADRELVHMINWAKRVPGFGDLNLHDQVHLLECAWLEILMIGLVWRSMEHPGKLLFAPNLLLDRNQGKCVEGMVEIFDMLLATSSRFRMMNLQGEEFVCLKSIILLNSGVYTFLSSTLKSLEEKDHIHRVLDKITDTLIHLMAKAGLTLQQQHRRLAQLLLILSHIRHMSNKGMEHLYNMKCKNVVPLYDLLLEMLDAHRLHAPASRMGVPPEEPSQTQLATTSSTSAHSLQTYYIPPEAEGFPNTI
human Norepinephrine Transporter (NET), SLC6A2 (gene 6530), sequence (P23975 whole entry, looked up): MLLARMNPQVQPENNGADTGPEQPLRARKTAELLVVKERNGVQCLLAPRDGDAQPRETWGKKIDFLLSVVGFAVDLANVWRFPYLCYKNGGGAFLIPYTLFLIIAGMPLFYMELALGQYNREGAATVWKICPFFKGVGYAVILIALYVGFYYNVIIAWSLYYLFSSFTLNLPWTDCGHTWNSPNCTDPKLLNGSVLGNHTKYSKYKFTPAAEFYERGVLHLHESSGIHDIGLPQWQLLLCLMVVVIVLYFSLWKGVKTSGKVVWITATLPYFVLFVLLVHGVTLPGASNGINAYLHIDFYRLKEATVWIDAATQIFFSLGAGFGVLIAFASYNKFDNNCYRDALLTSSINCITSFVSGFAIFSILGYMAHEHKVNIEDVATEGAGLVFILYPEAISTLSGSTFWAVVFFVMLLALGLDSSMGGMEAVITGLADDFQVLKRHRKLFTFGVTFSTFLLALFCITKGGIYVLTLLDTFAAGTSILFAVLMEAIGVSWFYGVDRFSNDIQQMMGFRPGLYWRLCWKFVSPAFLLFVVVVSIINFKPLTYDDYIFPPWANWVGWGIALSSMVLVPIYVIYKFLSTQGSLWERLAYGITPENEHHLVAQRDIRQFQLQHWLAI

For the molecule `COc1cc(O)c(C(=O)c2ccccc2)cc1S(=O)(=O)O`, the call in test [1], in test [2], in [3], in test [4], in test [5] and in test [6] was inactive. For the same molecule, the result in test [7] was inactive.

With `Cc1ccc([N+](=O)[O-])cc1N`, the molecule was classed as inactive in [8], in test [3], in test [4], in test [9], in test [5] and in test [6]. Also, the molecule was classed as inactive in [7] and in [10]. In [11], the AC50 is 18.8 µM (active).

Consider `COC(OC)(C(=O)c1ccccc1)c1ccccc1`, for which the concentration at half-maximal activity (AC50) in test [12] was 6.88 µM (active).

For `O=C(O)c1ccc2c(c1)C(=O)OC2=O`, the molecule was classed as inactive in test [1], in test [2], in [3], in test [5] and in [6]. In addition, the AC50 in test [4] is 22.6 µM (active).

Consider `[Cl][Eu]([Cl])[Cl]`, for which the AC50 in test [8] is 45.2 µM (active).

For the molecule `CC(C)(c1ccccc1)c1ccc(Nc2ccc(C(C)(C)c3ccccc3)cc2)cc1`, the molecule was classed as inactive in test [12], in [3], in [4], in test [6], in test [7] and in test [14]. The AC50 in test [13] is 2.72 µM (active); in [10], 1.54 µM (active); in test [11], 0.359 µM (active); in test [15], 9.95 µM (active); in [16], 0.82 µM (active).

Turning to `CCCCCCCCCCCCCC(=O)OC(C)C`, the AC50 in test [1] was 3.48 µM (active). Moreover, the call in test [3], in test [4], in test [9], in test [5], in test [6] and in [7] was inactive.

On to `C[Si](C)(C)N[Si](C)(C)C`, for which the result in [12], in test [2], in test [3], in [4] and in test [6] was inactive.

For the molecule `CC(CCC(=O)O)(c1ccc(O)cc1)c1ccc(O)cc1`, the AC50 in [12] was 6.23 µM (active); in test [3] it was 47.1 µM (active); in test [4], 35.7 µM (active). Further, the molecule was called inactive in [9], in [5] and in test [6].

As for `COc1ccc(C(=O)c2ccccc2)c(O)c1`, the call in test [1], in test [3], in test [4], in test [9], in test [17] and in test [6] was inactive. Moreover, the result in test [7], in test [13], in test [10], in [11], in test [15] and in test [16] was inactive. Moreover, the result in test [19] and in test [20] was inactive. The AC50 was 25 µM (active) in test [18] and 11.1 µM (active) in test [14].

Take `Cc1cc(C)n(CO)n1`: the outcome in test [8], in [3], in test [4], in test [9], in test [6] and in test [7] was inactive.

With `N#Cc1ccc(C(c2ccc(C#N)cc2)n2cncn2)cc1`, the outcome in test [1], in [2], in [3], in test [4], in [9] and in test [5] was inactive. For the same molecule, the call in [6] and in test [7] was inactive.

Take `CCCCC/C=C\C/C=C\CCCCCCCC(=O)O`: the AC50 is 35.8 µM (active) in test [12] and 12.7 µM (active) in test [6]. Also, the molecule was called inactive in test [3], in test [4], in test [9] and in test [7].

On to `Cc1ccc(C)c(OCCCC(C)(C)C(=O)O)c1`, for which the molecule was classed as inactive in test [1], in test [2], in test [3], in test [4] and in [9].

As to `CCCCCCCCCCCCCCCCCCOS(=O)(=O)O`, the molecule was called inactive in [12], in test [3], in [4], in test [9], in [5] and in test [6]. The result in test [7] was inactive.

As for `c1ccc(Nc2cccc3ccccc23)cc1`, the outcome in test [12], in test [3], in [4], in test [6] and in [7] was inactive. Further, the AC50 in test [17] is 77.5 µM (active); in test [5] it was 82 µM (active).
